In PubChem BioAssay (Tox21):
Unmarked numbers belong to inactive results. Calls follow the shape of the dose curve; as a rule, active = well fitted cell-killing curve with a large enough effect in the repeat runs; inconclusive = weak or mixed curves, or effect the other way; inactive = flat fitted curve, though single readings scatter.

Test: qHTS assay to identify small molecule HDAC inhibitors - cell viability counter screen (AID 1259365); also: nearly all actives have a fitted effect of over 50% in size
Details: HCT-116 viability, CellTiter-Glo ATP luminescence, 2 h; series mostly up to 92.4 µM; activity change, negative = cytotoxicity: at the top concentration
Source text: U.S. Tox21 Program National Center for Advancing Translational Sciences [NCATS] NIH Chemical Genomics Center [NCGC] U.S. Environmental Protection Agency [EPA] National Institutes of Environmental Health Sciences [NIEHS] National Toxicology Program [NTP] U.S. Food and Drug Administration [FDA] Tox21 Assay Overview: Histone deacetylases (HDACs) are a group of epigenetic enzymes that regulate gene expression by histone deacetylation. HDACs are capable of introducing epigenetic modifications and such aberrations contribute to the onset and progression of several human diseases, thus making HDACs a popular therapeutic target. For identifying endogenous class I/II HDAC inhibitors a homogenous, luminogenic HDAC I/II cell based assay was used to measure the relative activity of class I and II HDACs from cells. Wild type HCT-116 cells were used to screen Tox21 compound libraries for identifying class I/II HDAC inhibitors.
Tox21 Assay Protocol Summary: HCT-116 cells were dispensed at 1,500 per well in 5uL of culture medium into white solid bottom 1536-well plates (Greiner Bio-One, Monroe, NC) using a Multidrop Combi (Thermo Scientific, Waltham, MA) dispenser. The assay plates were incubated at 37 C and 5% CO2 for an overnight, and then 23nL of compounds dissolved in DMSO and positive control were transferred using a Pintool station (Wako, San Diego, CA). The assay plates were incubated at 37C and 5% CO2 for 2hr. After compound treatment, 4uL of CellTiter-Glo reagent (Promega Corporation, Madison, WI) was added to each well of the assay plates using Flying Reagent Dispenser (FRD, Aurora Discovery, San Diego, CA) and incubated the assay plates at room temperature for 30min. The luminescence signal was quantified using a ViewLux plate reader (Perkin Elmer, Shelton, CT).
% is scaled to controls: 0 for no effect and ±100 for the full control effect.

Structure (SMILES) | activity change, negative = cytotoxicity
CN(C)Cc1ccccc1 | -0.614%
CCC(=O)O[C@]1(C(=O)SCF)[C@H](C)C[C@H]2[C@@H]3C[C@H](F)C4=CC(=O)C=C[C@]4(C)[C@@]3(F)[C@@H](O)C[C@@]21C | -2.12% [at 42.5 µM]
CCC/C=C/CO | 0.996%
C[C@@H]1CN(c2c(F)c(F)c3c(=O)c(C(=O)O)cn(C4CC4)c3c2F)C[C@H](C)N1 | -3.08% [at 19 µM]
NC(=O)NS(=O)(=O)c1ccc(Cl)cc1 | -1.36% [at 42.5 µM]
C=CC1CO1 (stereo not given) | -0.983%
CN1[C@@H]2CC[C@H]1CC(OC(=O)c1c[nH]c3ccccc13)C2 (stereo not given in full) | 0.136% [at 42.5 µM]
Oc1ccccc1F | 0.103%
CC1(C)C(=O)N(Cl)C(=O)N1Br | -0.992%
Cc1nc(N)nc(N)c1-c1ccc(Cl)c(Cl)c1 | -15.8% [at 42.5 µM]
O=C1Nc2ccc([N+](=O)[O-])cc2C1=O | -9.5%
CC1CN(c2ccccc2)NC1=O (stereo not given) | 0.663%
FC(F)(F)C(Cl)(Cl)Cl | 0.433%
CC(C)(C)c1cccc(O)c1 | 5.71%
CCN(CC)C(=O)N(CC)CC | -3.45%
CC/C=C\CCOC(=O)CCCCC | 2.02%
Cc1c(N)cccc1N | 4.56%
Cc1ccc(C=O)s1 | 3.58%
Nc1ccc(Oc2ccc(N)c(N)c2)cc1 | -7.71%
O=C(O[C@@H](C(=O)O)[C@@H](OC(=O)c1ccccc1)C(=O)O)c1ccccc1 | 3.57%

Structure (SMILES) | activity change, negative = cytotoxicity
N#Cc1ccc(C(c2ccc(C#N)cc2)n2cncn2)cc1 | 2.16% [at 42.5 µM]
OCCN1CCN(CCO)CC1 | -0.118%
O=C(O)C(=O)Cc1c[nH]c2ccccc12 | 0.203%
CC(CNC1CCCCC1)OC(=O)c1ccccc1 (stereo not given) | 5.27% [at 42.5 µM]
CCCCCCn1c(=O)c2c(ncn2C)n(C)c1=O | 3.09% [at 42.5 µM]
CNCCC(Oc1ccccc1OC)c1ccccc1 (stereo not given) | -3.15% [at 42.5 µM]
OCCN(CCO)CCN(CCO)CCO | 0.0026%
CC(C)C1=CC2=CC[C@@H]3[C@](C)(CCC[C@@]3(C)C(=O)O)[C@H]2CC1 | -7.59%
CCCCCCOc1ccc(N)cc1 | -3%
CCOc1ccccc1N | 1.53%
O=C(O)c1cccc(Cl)c1Cl | -4.49%
CC(C)S | 2.28%
O=C1CCC(C2CCCCC2)CC1 | 0.139%
CN(C)C(=O)NC1(c2ccccc2)CCN(CCC[C@]2(c3ccc(Cl)c(Cl)c3)CCCN(C(=O)c3ccccc3)C2)CC1 | -5.58% [at 19 µM]
CCCNC(C)(C)COC(=O)c1ccccc1 | 2.85% [at 42.5 µM]
CCN1CC(CCN2CCOCC2)C(c2ccccc2)(c2ccccc2)C1=O (stereo not given) | -0.126% [at 42.5 µM]
OCc1ccccc1O | -4.59% [at 42.5 µM]
CC(C)O | 11.2%
CCCCC(=O)O[C@]1(C(=O)CO)[C@H](C)C[C@H]2[C@@H]3CCC4=CC(=O)C=C[C@]4(C)[C@@]3(F)[C@@H](O)C[C@@]21C | 0.0284% [at 42.5 µM]
C[C@]12CCC(=O)C=C1CC[C@@H]1[C@@H]2CC[C@@]2(C)[C@H]1CC[C@]2(O)C(=O)CO | -0.356% [at 42.5 µM]
